# Source: PubChem
# KB-3-1 tox = kills parental KB-3-1 adenocarcinoma cells | KB-3-1 viability, CellTiter-Glo ATP luminescence, 72 h | 1.4% of 400,000 active | Potency, µM (top dose mostly 46.1 µM), actives largely listed as cytotoxic; also: % is scaled to controls: 0 for no effect and ±100 for the full control effect; nearly all actives have a fitted effect of over 60% in size
#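 Viability of parental KB-3-1 cells, measured by CellTiter-Glo luminescence, followed a 72 h incubation at 37 °C with pinned compounds in phenol-red-free DMEM containing 10% FBS.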
# MCF10A rerep = DNA re-replication induction in MCF 10a cells. MCF 10A DNA re-replication, Hoechst nuclear intensity, 48 h. Potency, µM (top dose mostly 46.1 µM), for the others: top-dose activity, positive = re-replication, most hits filed as activators. 2.9% of 350,000 active. AID 624296; also: % of control where 0% means no effect; nearly all actives have a fitted effect of over 50% in size
# HT1080NT lethal = kills 2HG-producing HT-1080-NT fibrosarcoma cells | AID 686970 | HT-1080-NT fibrosarcoma viability, CellTiter-Glo ATP luminescence, 48 h | 1.6% of 360,000 active | Potency, µM (series often up to 46.1 µM), without a hit: at the highest dose activity, negative = less viability, most hits filed as cytotoxic;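 also: NT is the 2HG producing partner of a matched IDH1 knockdown line; 0% = DMSO-treated cells and -100% = media-only wells without cells; nearly all actives have a fitted effect of over 55% in size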
#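 HT-1080-NT fibrosarcoma cells (2HG-overproducing), 750 cells/well in RPMI with 5% FBS, dosed after 2 h and incubated 48 h at 37C. CellTiter-Glo luminescence normalized to DMSO and no-cell wells; concentration-response curves fitted and classed.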
# SW480 rereplic = inducers of DNA re-replication in SW480 colon cancer cells | SW480 DNA re-replication, Hoechst DNA content imaging, 48 h | AID 624297 | Potency, µM (titrated, usually from 46.1 µM), inactives show at the top dose re-replication activation, most hits filed as activators | 1.8% of 340,000 active; also: % of control where 0% means no effect; nearly all actives have a fitted effect of over 55% in size
#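 Hoechst fluorescence of nuclei (405 nm excitation, 500-530 nm emission) measured by plate-scanning imager after 48 hr compound exposure at 37 C; re-replication scored as increased number of nuclei with elevated intensity.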
# HT1080 IDH1KD tx = kills HT-1080 cells with IDH1 knockdown. 2% of 360,000 active. HT-1080 IDH1 knockdown viability, ATP luminescence, 48 h. Potency, µM (doses to about 46.1 µM), inactives show at the highest dose activity, negative = toxicity, hits mostly cytotoxic;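 also: 0% = DMSO wells and -100% = cell-free medium wells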
#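 In this qHTS, HT-1080 cells depleted of IDH1 are exposed for 48 h at 37 °C to compound titrations. Toxicity is scored from CellTiter-Glo luminescence, with DMSO as full viability and medium alone as none.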
# KB-V1 MDR tox = kills drug-selected multidrug resistant KB-V1 cells; 3.4% of 400,000 active; Potency, µM (doses to about 46.1 µM), actives largely listed as cytotoxic; AID 1347076; KB-V1 MDR cells viability, CellTiter-Glo, 72 h; also: % is scaled to controls: 0 for no effect and ±100 for the full control effect; nearly all actives have a fitted effect of over 60% in size
#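 Compound-treated KB-V1 multidrug-resistant cells, 72 h, 37 degrees C; viability by CellTiter-Glo. Fitted qHTS curves give the values.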
# Numbers without * were called inactive; i = inactive; ? = inconclusive; nt = no result given; ! = repeats disagree; [ ] = remark or other dose. An excerpt weighted towards active compounds, which were near 7.9% of everything screened. Calls follow the shape of the dose curve; as a rule, active = well fitted curve in the direction sought with a large enough effect; inconclusive = small, poorly fitted or top-dose-only effect, or another doubt; inactive = no such curve, though single readings can be large; an effect the other way counts as inactive or inconclusive. Potency is read from the fitted curve at half-maximal effect.
SMILES,KB-3-1 tox,MCF10A rerep,HT1080NT lethal,SW480 rereplic,HT1080 IDH1KD tx,KB-V1 MDR tox
CCCCc1cc(=O)oc2cc(O)cc(O)c12,i,?,-20%,0%,-12%,i
Cc1ccc(C(=O)NCc2ccc3c(c2)OCO3)cc1N1CCCC1=O,i,-5%,2%,-2%,5%,i
C=CCC[C@@H](Cc1ccc(F)cc1)C(=O)OC[C@@H](Cc1c[nH]c2ccccc12)NC(=O)[C@H](CC=C)CC(=O)N[C@H](CO)Cc1ccccc1,?,16µM*,21µM*,-3%,?,i
COc1ccc(S(=O)(=O)NCc2ccccn2)cc1NC(=O)c1ccccc1C,15µM*,3.7µM*,?,7.3µM*,?,?
Cc1ccc(-c2noc(C3CCCN(C(=O)c4c(F)cccc4F)C3)n2)cc1 (stereo not given),i,?,-3%,1%,-29%,16µM*
O=C(N/N=C/c1c[nH]c2ccccc12)C1CC1c1ccccc1 (stereo not given),i,2%,-14%,-1%,-14%,?
C=CCOc1c(Cl)cc(CNc2ccc(N(C)C)cc2)cc1OC,?,?,-15%[9.24 µM],?,16µM*,5.2µM*
CC(C)(C)NCC(=Cc1ccccc1)C(=O)c1ccccc1,5.2µM*,1.8µM*,6.5µM*,5.2µM*,5.8µM*,?
Nc1nonc1C(=O)NCCNCc1c(OCc2ccccc2F)ccc2ccccc12,?,?,?,?,10µM*,i
O=c1[nH]c(=O)n(Cc2ccco2)c2c1C(C(F)(F)F)(C(F)(F)F)N=C(CCc1ccccc1)N2,i,?,?,24%,10µM*,i
O=C1CCC([N+](=O)[O-])C(c2ccc(Cl)c([N+](=O)[O-])c2)N1 (stereo not given),i,2%,1%,0%,9%,i
COc1ccccc1CNC(=O)COC(=O)CCC(=O)c1cccs1,i,-7%,10%,-12%,18%,i
CCc1ccc(OCC(=O)N/N=C(\C)c2ccc(O)cc2O)cc1,?,15%,-21%,?,?,i
N=c1c(C(=O)NCCN2CCOCC2)cc2c(=O)n3ccccc3nc2n1CCc1ccccc1,i,?,21%,10µM*,12%,i
O=C(COC(=O)C1(c2ccc(Cl)cc2)CCCC1)Nc1ncc(C(F)(F)F)cc1Cl,i,14%,1%,-3%,1%,i
N/C(=N\S(=O)(=O)c1cc(C(F)(F)F)cc(C(F)(F)F)c1)c1ccc(Cl)cc1,i,13µM*,?,10µM*,?,?
CC1(C(=O)NS(=O)(=O)c2cccc(F)c2)CCN1C(=O)CC1CCCCC1 (stereo not given),i,nt,10%,nt,7%,i
CCOc1cccc2sc(N(CCCN(C)C)C(=O)c3ccc(C(=O)c4ccccc4)cc3)nc12,i,5%,26µM*,?,?,i
CN(Cc1nc(-c2cnccn2)no1)CC(O)c1ccccc1 (stereo not given),i,4%,8%,-5%,0%,i
Nc1c(C(=O)CSc2nnc(COc3ccc(Cl)cc3)o2)c(=O)[nH]c(=O)n1C1CC1,i,21%,8%,-3%,2%,i
COC(=O)c1nn(-c2ccccc2)c2nnc(Cc3ccc(C)cc3)c(=O)n12,i,-11%,-4%,1%,11%,?
Cc1cc(/C=C(/C#N)c2nc3ccccc3[nH]2)c(C)n1-c1cccc([N+](=O)[O-])c1,?,3%,-13%,5%,-11%,?
COC(=O)c1cc2c(=O)n3ccccc3nc2n(Cc2cccnc2)c1=N,i,?,2%,?,9%,i
CCOC(=O)c1ccc(NC(=O)C2COc3ccccc3O2)cc1 (stereo not given),i,?,?,-86%,-5%,i
COc1ccc(-c2nnc(-c3cccs3)o2)cc1OC,i,-3%,-2%,-11%,-22%,6.5µM*
O=C1OCCN1C(=O)[C@H]1[C@H](c2ccc(Cl)cc2)C(c2ccc(F)cc2)=NN1c1ccccc1,?,3.7µM*,-16%,?,-22%,?
COc1cccc(OCCNc2cc(N3CCCCC3)ccc2[N+](=O)[O-])c1,i,12%,-5%,10%,-8%,?
